Each structure is given as a SMILES string. In all, about 300,000 compounds went through this assay and about 22,000 (7.3%) were called active. Inconclusive results (about 2%) are left out. Rule as the data show it: active = activity score below about -60%; inconclusive = mostly about -28% to -61%; inactive = positive scores. This excerpt belongs to a sample that is enriched for actives.

This assay can be described thus: Activators via SNCA 5'UTR binding, MLPCN (AID 1814). To be noted: alpha-synuclein 5'UTR reporter, activators screen; stronger effect = lower value; tested at 7.5 µM.
For the molecule `COc1ccc(NC(=O)Nc2ccc3nsnc3c2)cc1`, the activity score is -138% (active).
As to `COCn1c(COc2ccccc2)nc2ccccc21`, the activity score is -65.8% (active).
For the molecule `COc1ccc(NC(=O)/C(Cl)=C(/Cl)S(=O)Cc2ccc(C)cc2)cn1` (stereo unspecified), the activity score was 106% (inactive).
As to `Cn1c(=NC(=O)C2CC2)sc2cc(F)cc(F)c21`, the activity score was -88% (active).
Regarding `Cc1nn(CCOc2ccccc2)c(=O)n1-c1ccccc1F`, the activity score was -99.2% (active).
Regarding `COc1cc(NC(=O)c2cccs2)ccc1NC(=O)c1ccccc1Cl`, the activity score was -62.1% (active).
For the molecule `CCS(=O)(=O)c1cc([N+](=O)[O-])c(Sc2ccccc2N)s1`, the activity score was -91.3% (active).
For the molecule `COc1ccc(-c2csc(NC3OC(=O)c4ccccc43)n2)cc1` (stereo unspecified), the activity score is -114% (active).
As to `O=C(N/N=C/c1ccc([N+](=O)[O-])o1)c1cccc(S(=O)(=O)N2CCOCC2)c1`, the activity score was -81.1% (active).
To `O=C(NCc1ccccn1)c1cc(-c2ccccc2Cl)on1` belongs -99.8% (active); to `C=C(C)CSc1nnc(-c2ccc(C)cc2)n1N`, -99.6% (active).
For the molecule `COc1ccccc1-c1cc(C(=O)N2CCCCC2)no1`, the activity score is -93.5% (active).
Take `Cn1sc(NC(=O)c2ccccc2)nc1=O`: the activity score is -72.7% (active).
Turning to `O=C(Nc1ncccc1O)c1ccc(C(=O)c2ccccc2)cc1`, the activity score was -507% (active).
To `Nc1ccccc1SCc1cc([N+](=O)[O-])cc2c1OCOC2` belongs -66.8% (active); to `COc1ccc(/C=C/C(=O)Nc2cccnc2)cc1OC`, -72.4% (active).
Turning to `O=C(NC(=S)Nc1ccccc1C(=O)O)c1ccc(-c2ccc(Br)cc2)o1`, the activity score was -123% (active).
`O=C(NC(=S)Nc1cccc(-c2ccc(CO)o2)c1)c1cccs1`: the activity score is -80.9% (active).
In the case of `COc1ccc(OCCCn2cccc2/C=C2/C(=N)N3OC(C)=CC3=NC2=O)cc1`, the activity score was -95.9% (active).
As for `CCCCCCCCn1c2c(c(=N)c3c1CCC3)CCCC2`, the activity score is 101% (inactive).
`O=C1N/C(=C/c2cccn2-c2ccccc2)C(=O)N1c1cccc(Cl)c1`: the activity score is -65.3% (active).
As to `O=C(/C=C/c1ccc(Cl)cc1Cl)NCc1ccco1`, the activity score is -119% (active).
Then `COc1ccc2nc(NC(=O)c3ccc(Br)s3)sc2c1`, with -209% (active); and `CC(=O)Nc1ccccc1C(=O)C(=O)Nc1ccc(F)cc1`, with -64.9% (active).
For the molecule `Cc1cc(NC(=O)c2ccccc2C)no1`, the activity score is -104% (active).
On to `COc1ccc(NC(=O)CCS(=O)(=O)c2cc3c(cc2Cl)NC(=O)CO3)cc1OC`, for which the activity score was -91.8% (active).
`Cc1cc(NC(=O)c2ccc(F)cc2)ccc1NC(=O)c1ccco1`: the activity score is -63.3% (active).
As to `Cc1ccc(NC(=S)N2CCN(c3ncccn3)CC2)cc1C`, the activity score was -84.3% (active).
In the case of `O=C(OCc1ccc(-c2ccccc2)cc1)c1cccc(O)c1`, the activity score was -109% (active).
Regarding `COc1ccc(C(=O)O/N=C(\N)c2ccccn2)cc1[N+](=O)[O-]`, the activity score is -177% (active).
For the molecule `Cc1nnc(NC(=O)/C=C/c2ccco2)s1`, the activity score is -101% (active).
Take `Cc1sc2ncnc(N3CCC(C(=O)Nc4nc5ccc(Cl)cc5s4)CC3)c2c1C`: the activity score is -183% (active).
With `N#C/C=C1\Sc2ccccc2C(=O)N1CC(=O)N1CCN(S(=O)(=O)c2ccccc2)CC1`, the activity score is -152% (active).
As for `COc1ccc(-c2csc3nc(-c4ccccc4F)oc(=O)c23)cc1OC`, the activity score is -63.1% (active).
Then `O=C(CCc1ccccc1)Nc1cccc(-c2nnc(-c3ccco3)o2)c1`, with -74.1% (active).
To `COc1ccc(OCC(=O)Nc2cc(C)c(Cl)cc2OC)c([N+](=O)[O-])c1` belongs -102% (active); to `CCOc1ccc(NC(=O)CCNC(=O)c2ccc(Br)cc2)cc1`, -69.9% (active); to `NC(=O)Nc1ccccc1C(=O)NCCc1ccccc1`, -90.2% (active).
As to `CCn1nccc1C(=O)Nc1ccc(Cl)c(Cl)c1`, the activity score is -89.2% (active).
Then `Cc1ccsc1C(=O)OCC(=O)c1cc(C)n(CC2CCCO2)c1C` (stereo unspecified), with 79.6% (inactive).
As for `C/C(=N\NC(=O)c1cccnc1)c1ccc(-c2ccccc2)cc1`, the activity score is -92.7% (active).
With `Cc1c(Cl)c([N+](=O)[O-])nn1Cc1ccc(C(=O)N/N=C\c2cc(Cl)ccc2O)o1`, the activity score is 81.2% (inactive).
On to `Cc1ccc(C)c(NC(CC(=O)c2ccccc2)C(=O)OCC(=O)c2cccs2)c1` (stereo unspecified), for which the activity score was -96.3% (active).
Turning to `O=C(Nc1ccc(C2CC2(Cl)Cl)cc1)c1cccc([N+](=O)[O-])c1` (stereo unspecified), the activity score is -92.3% (active).
On to `CCn1c(=O)c2cc(C(=O)Nc3cccc(C(C)=O)c3)sc2c2ccccc21`, for which the activity score is -66.3% (active).
Then `O=C(CC1SCCNC1=O)Nc1ccc(Cl)c(Cl)c1` (stereo unspecified), with -77.7% (active).
Regarding `c1ccc(CN2CCC(N=C3NN=C(c4ccc5c(c4)OCCO5)CS3)CC2)cc1`, the activity score is -223% (active).
To `CCCCC(O)(CCCC)C(=O)NN(C(=O)CCl)c1ccccc1` belongs -67.8% (active); to `COc1ccc(NC(=O)CSc2nc(SC)ns2)c(OC)c1`, -118% (active); to `O=C(/C=C/c1ccc(Cl)c([N+](=O)[O-])c1)c1ccc(O)cc1`, -156% (active).
Regarding `COc1ccc(-c2cc3n(n2)CCc2nc4ccccc4n2-3)cc1`, the activity score is -137% (active).
Turning to `COc1ccc(/C=C2\SC(=S)N(CCCC(=O)NC3CCCC3)C2=O)cc1OC`, the activity score is 83.7% (inactive).
Turning to `Cc1ccnc(NC(=O)c2ccc(NC(=O)c3ccco3)cc2)c1`, the activity score was -164% (active).
As for `CCN1/C(=C/C(=S)Nc2ccccc2)Sc2ccccc21`, the activity score was -111% (active).
With `COc1ccc(OC)c(C2C3=C(N=c4s/c(=C\c5cccc(O)c5)c(=O)n42)c2ccccc2CC3)c1` (stereo unspecified), the activity score was 58.4% (inactive).
`COC(=O)c1ccc(NCC(=O)c2ccccc2)cc1`: the activity score was -123% (active).
Take `Fc1cc(F)c2nc(Nc3nc4c(F)cccc4s3)sc2c1`: the activity score was -218% (active).
Consider `CC(=O)Nc1ccc(NC(=O)CN2CCCC(C)C2)c(Cl)c1` (stereo unspecified), for which the activity score was -105% (active).
Regarding `O=C(CN1C(=O)c2ccccc2S1(=O)=O)N1CCc2ccccc21`, the activity score is 93.5% (inactive).
Then `Nc1ccc(-c2nnc(-c3ccc(-c4ccccc4)cc3)o2)cc1`, with -217% (active); and `O=C(Nc1ccc2oc(-c3ccc4ccccc4c3)nc2c1)c1cccs1`, with -233% (active); and `CN(C)CCNC(=O)c1[nH]nc2c1CCc1ccccc1-2`, with -73.6% (active).
Consider `COC(=O)c1cn(CC(=O)NCc2cccs2)c2ccccc12`, for which the activity score was -111% (active).
With `Cc1cccc(C(=O)Nc2ccc(Oc3cnccn3)cc2)c1`, the activity score was -86.6% (active).
To `FC(F)(F)c1ccnc(Oc2ccc(C3=NCCS3)cc2)c1` belongs -169% (active); to `O=c1oc2ccccc2cc1-c1cn(-c2ccccc2)c(=S)[nH]1`, 119% (inactive).
As for `Cc1ccnc(NC(=O)CCNS(=O)(=O)c2ccc(C)c(C)c2)c1`, the activity score was -87.9% (active).
Regarding `COc1ccc(NC(=O)c2sccc2SCC#N)cc1`, the activity score is -77.3% (active).
Turning to `CC(C)(C)NC(=O)Cn1nnc(-c2ccccc2Cl)n1`, the activity score was -117% (active).
With `Cc1nn(C)c(Oc2ccccc2)c1[N+](=O)[O-]`, the activity score was -79.9% (active).
Turning to `O=C(c1ccc2ccccc2n1)N1CCN(c2ccccc2Cl)CC1`, the activity score was -142% (active).
For `CN(CCO)c1ccc(/C=N/Nc2nncc3ccccc23)cc1`, the activity score is 57.2% (inactive).
Take `COc1ccc(NC(=O)CS(=O)(=O)c2ccccc2)cc1`: the activity score was -62.5% (active).
Take `CSc1nsc(NC(=O)Nc2ccccc2)n1`: the activity score was -123% (active).
For the molecule `Cc1cccc(NC(=O)NC(=S)NC(=O)c2ccccc2)c1`, the activity score was -62.7% (active).
As to `FC(F)(F)Oc1ccc(-c2cn3cccnc3n2)cc1`, the activity score was -80.4% (active).
In the case of `Cc1ccc(C(=O)Nc2nc3ccc(Cl)cc3s2)o1`, the activity score is -183% (active).
As for `CCN(CC)CCOc1ccc2c(c1)C(=NNC(=O)c1ccccn1)c1cc(OCCN(CC)CC)ccc1-2`, the activity score is 109% (inactive).
As to `CCOC(=O)CSC1=C(C#N)C(c2sccc2C)CC(=O)N1` (stereo unspecified), the activity score was 75% (inactive).
To `Nc1ccc(N=Nc2ccccc2Cl)c(N)n1` belongs -165% (active).
As for `CCOc1ccc(C(=O)Nc2cc(OC)ccc2OC)cc1`, the activity score was -88.9% (active).
Then `c1ccc(CSc2nnc(-c3ccco3)n2Cc2ccccc2)cc1`, with -126% (active); and `O=C(Nc1ccccc1)c1ccc2nsnc2c1`, with -119% (active).
With `O=c1c(-c2ccccc2)coc2cc(O)ccc12`, the activity score is -128% (active).
With `Cc1ccc2nc(Nc3ccccc3)cc(C)c2c1`, the activity score was -82.2% (active).
`COc1ccc(-c2c(C#Cc3ccccc3)c3ccccc3n2C)cc1`: the activity score is -87.3% (active).
With `CC(C)(C)c1ccc(C(=O)NCc2ccco2)cc1`, the activity score is -180% (active).
Regarding `Cn1c(SCc2nc3ccccc3s2)nnc1-c1ccc2c(c1)OCO2`, the activity score is -72.1% (active).
`COc1ccc(/C=N/Nc2nc3ccccc3o2)cc1OC`: the activity score is -162% (active).
On to `CN(Cc1ccccc1)C(=O)CSc1nc2ccccc2[nH]1`, for which the activity score was -93.7% (active).
Consider `CCOc1ccc2c(c1)C(c1ccc(C)cc1)=NNC(c1ccc(C)cc1)=N2`, for which the activity score was -63.3% (active).
For `COc1ccc(-c2cn3ccsc3n2)cc1`, the activity score was -105% (active).
With `Fc1ccccc1OCCSc1nc2ccccc2o1`, the activity score was -139% (active).
For `CC(=O)Nc1ccc(NC(=O)COc2ccc(S(=O)(=O)NC(C)c3ccccc3)cc2)cc1` (stereo unspecified), the activity score was -147% (active).
With `Cc1ccc(-c2csc(-c3c[nH]c4ccccc34)n2)cc1`, the activity score is -164% (active).
For the molecule `Cc1cc(C(=O)COC(=O)CNC(=O)c2ccc(F)cc2)c(C)n1Cc1ccco1`, the activity score is -113% (active).
On to `O=C(COC(=O)c1cccc(Br)c1)Nc1cccc2c1C(=O)c1ccccc1C2=O`, for which the activity score was -79% (active).
To `O=S(=O)(c1ccc(F)cc1)n1ccc(-c2cnc(-c3ccccc3)s2)n1` belongs -138% (active).
For the molecule `CCc1nonc1NC(=O)c1oc2ccc(Cl)cc2c1C`, the activity score is -90.7% (active).
Consider `O=C(Nc1ncccc1O)c1ccc(S(=O)(=O)N2CCCC2)cc1`, for which the activity score is -67.4% (active).
As for `Cc1cc(/C=C2/SC(=O)N(CC(=O)OC(C)C)C2=O)c(C)n1C`, the activity score is -159% (active).
Consider `Cn1c(CCN2CCCCCC2)nc2cc(NC(=O)Nc3ccccc3)ccc21`, for which the activity score was -91.9% (active).
With `Cn1c(SCc2c(F)cccc2Cl)nnc1-c1cnccn1`, the activity score is -126% (active).
Then `Fc1ccc(/C=N/Nc2nc(-c3cccnc3)nc3ccccc23)cc1`, with -70.9% (active); and `Cn1cc([N+](=O)[O-])c(C(=O)Nc2ccc3c(c2)OCCO3)n1`, with -65.9% (active).
To `Cc1cc(Cl)nc(NC(=O)Nc2cccc(Cl)c2)n1` belongs -64.7% (active).

The values are drawn from PubChem BioAssay AID1814 (Broad Institute, 2009).
